Test systems include SK-MEL-2 melanoma; EKVX NSCLC; SN12C renal; UO-31 renal; TK-10 renal; ACHN renal; CAKI-1 renal; A498 renal; CCRF-CEM leukemia; MOLT-4 leukemia.
Assay in all cases: NCI-60 one-dose screen, 48 h (100 = growth as untreated, 0 = no growth, -100 = all killed)
Common to all, as to conditions: 10 µM unless noted

Compounds without any hit were thinned out: in the full panel of roughly 83,000, 20% have a hit.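 Cells were grown in 96-well plates and exposed to the test compound at a single concentration for 48 hours; results are reported as percent growth, with values below 10 considered active.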 Unmarked numbers belong to inactive results. Activity calls are given as the source filed them.

As for `N#Cc1c(-c2ccc(Br)cc2)nc2c(N=Nc3ccc(S(N)(=O)=O)cc3)c(N)nn2c1N`, the growth in the experiment with SK-MEL-2 melanoma was 43.4%; in the experiment with EKVX NSCLC, 71.1%; in the experiment on SN12C renal it was 45.6%; with UO-31 renal it was 59.5%; in the experiment with TK-10 renal, 73.2%; in the experiment with ACHN renal, 71.1%. Besides, the growth in the experiment on CAKI-1 renal is 52.5%; with A498 renal, 65%; with CCRF-CEM leukemia, -4.46% (active); in the experiment on MOLT-4 leukemia, 1.59% (active).
For the molecule `Cc1cccc(NC(=O)N/C(N)=N/c2nc3ccccc3s2)c1`, the growth with SK-MEL-2 melanoma is 33%; with EKVX NSCLC, 49.6%; in the experiment with SN12C renal it was 43.9%; in the experiment with UO-31 renal, 38.6%; with TK-10 renal it was 59%; in the experiment with ACHN renal, 38.7%. In addition, the growth in the experiment with CAKI-1 renal is 25%; in the experiment on A498 renal it was -3.86% (active); in the experiment with CCRF-CEM leukemia it was 21.4%; with MOLT-4 leukemia, 35.7%.
On to `COC12C=C/C(=C(/C(=O)OCc3cncnc3)C(=O)CCCCCCCCC3(OC)C=C/C(=C(/C(=O)OCc4cncnc4)C(=O)CCCCCCCC1)O3)O2`, for which the growth in the experiment with SK-MEL-2 melanoma is -13.1% (active); with EKVX NSCLC, -20.5% (active); in the experiment with SN12C renal, -34.7% (active); in the experiment with UO-31 renal, -73.6% (active); with TK-10 renal, -23.6% (active); with ACHN renal, -93.7% (active). Also, the growth is -43.5% (active) in the experiment with CAKI-1 renal, -94.1% (active) with A498 renal, -18.2% (active) in the experiment on CCRF-CEM leukemia and -13.4% (active) with MOLT-4 leukemia.
As to `COc1ccc(C2C3=C(COC3=O)N(CCO)c3cc4c(cc32)OCO4)cc1OC` (stereo not given), the growth was 93.2% with SK-MEL-2 melanoma; 96.1% in the experiment on EKVX NSCLC; 94.8% in the experiment on SN12C renal; 95.9% in the experiment on UO-31 renal; 105% in the experiment on TK-10 renal; 101% with ACHN renal. Also, the growth in the experiment on CAKI-1 renal is 98.4%; in the experiment with A498 renal it was 79%; in the experiment with CCRF-CEM leukemia, 65.2%; in the experiment on MOLT-4 leukemia, 88.5%.
Consider `ClC(Cl)c1nc(-c2ccccc2)n2nc(-c3ccccc3)cc2n1`, for which the growth is 72.1% in the experiment with SK-MEL-2 melanoma; -22.1% (active) in the experiment on EKVX NSCLC; 58.7% in the experiment on SN12C renal; 3.46% (active) in the experiment on UO-31 renal; 0.776% (active) in the experiment with TK-10 renal; -57% (active) with ACHN renal. For the same molecule, the growth in the experiment on CAKI-1 renal was -34.7% (active); with A498 renal, -26.5% (active); in the experiment on CCRF-CEM leukemia it was 63.3%; with MOLT-4 leukemia, 30.8%.
Regarding `Cc1cc(NCCCNc2ccnc3cc(Cl)ccc23)nc(Nc2ccc(C(=O)N3CCCCC3)cc2)n1`, the growth with SK-MEL-2 melanoma is 75.7%; in the experiment with EKVX NSCLC, 48.4%; in the experiment with SN12C renal it was 36.6%; in the experiment on UO-31 renal, 57.6%; in the experiment on TK-10 renal it was 5.49% (active); in the experiment on ACHN renal it was 43.2%. The growth in the experiment with CAKI-1 renal was 76.2%; in the experiment with A498 renal it was 66.9%; with CCRF-CEM leukemia, 14.4%; with MOLT-4 leukemia, 20.7%.
Consider `COc1ccc(/C=C2\c3cc(OC)c(OC)c(OC)c3CC[C@@H]2O)cc1F`, for which the growth in the experiment on SK-MEL-2 melanoma is 41.6%; in the experiment with EKVX NSCLC, 44.1%; in the experiment with SN12C renal it was 53.2%; in the experiment with UO-31 renal, 47.7%; with TK-10 renal, 57.9%; with ACHN renal it was 43%. The growth in the experiment on CAKI-1 renal was 48.4%; with A498 renal, 8.33% (active); with CCRF-CEM leukemia it was 12.8%; in the experiment on MOLT-4 leukemia it was 21.5%.
For `N=C(N)c1ccc(OCCSCCOc2ccc(C(=N)N)cc2)cc1`, the growth in the experiment on SK-MEL-2 melanoma is 82.5%; in the experiment with EKVX NSCLC it was 56.6%; with SN12C renal, 37.4%; in the experiment with UO-31 renal, 70.7%; with TK-10 renal it was 60.8%; with ACHN renal it was 74.3%. For the same molecule, the growth in the experiment on CAKI-1 renal was 51.7%; in the experiment with A498 renal, 51.7%; in the experiment on CCRF-CEM leukemia, 97.6%; with MOLT-4 leukemia, 93.4%.
As for `ClCCn1cnc2c(SCc3ccccc3)ncnc21`, the growth with SK-MEL-2 melanoma was 120%; in the experiment with EKVX NSCLC, 77.2%; with SN12C renal, 57.5%; with UO-31 renal, 65.2%; in the experiment on TK-10 renal, 83.5%; in the experiment with ACHN renal it was 49.4%. The growth with CAKI-1 renal was 3.9% (active); in the experiment with A498 renal, 81.6%; in the experiment on CCRF-CEM leukemia, 62.8%; with MOLT-4 leukemia, 45.8%.
For the molecule `c1ccc(-c2ccc3c(c2)C2(CCNCC2)CN3)cc1`, the growth with SK-MEL-2 melanoma is 93.4%; in the experiment on EKVX NSCLC, 75.9%; in the experiment with SN12C renal it was 98.7%; with UO-31 renal, 66.1%; in the experiment with TK-10 renal it was 125%; in the experiment with ACHN renal, 93%. Further, the growth in the experiment with CAKI-1 renal is 93%; with A498 renal, 104%; in the experiment on CCRF-CEM leukemia, 112%; in the experiment with MOLT-4 leukemia, 85.7%.
For the molecule `CN(C)CCn1c(=O)c2ccccc2n2nc3ccccc3c12`, the growth is 128% in the experiment with SK-MEL-2 melanoma; 94.1% with EKVX NSCLC; 69.9% in the experiment on SN12C renal; 52.9% in the experiment on UO-31 renal; 97.9% in the experiment with TK-10 renal; 46.6% in the experiment on ACHN renal. Further, the growth in the experiment on CAKI-1 renal is 77.6%; with A498 renal, 9.6% (active); with CCRF-CEM leukemia, 81.8%; with MOLT-4 leukemia, 29.9%.
For the molecule `CC(=O)Nc1sc2c(c1-c1nc3ccccc3s1)CNC2`, the growth in the experiment on SK-MEL-2 melanoma is 23.2%; in the experiment on EKVX NSCLC it was 30.6%; in the experiment on SN12C renal it was 27.9%; with UO-31 renal, 6.46% (active); in the experiment on TK-10 renal, 29%; in the experiment with ACHN renal, 9.91% (active). The growth was 23.8% in the experiment on CAKI-1 renal, 36.6% with A498 renal, 22.6% with CCRF-CEM leukemia and 10.4% in the experiment with MOLT-4 leukemia.
